Screening results from PubChem.
HSF1 inhib = HSF1 inhibition; NIH3T3-HGL HSE-luciferase, MG132-induced, luminescence 8 h; active compounds read low; 300,000 tested, 0.77% active; activity change, negative = inhibition, % at 7.5 µM (by protocol); AID 2098;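 active means more than half of replicate wells show activity change below -50%, luminescence cut by over half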;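 further: luciferase reports HSF-1 transcriptional activity via heat shock element; 0% = median of DMSO wells and -100% = zero luminescence signal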
AHR act = activates the human aryl hydrocarbon receptor; AHR-responsive luciferase reporter cells, luminescence; activation, % at 5 µM; 320,000 tested, 2.5% active; AID 2796; in the data active means activation above about 47%;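 further: 0% = vehicle wells and 100% = reference agonist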
NR0B1 inh = inhibits human nuclear receptor DAX1; P51843; HEK293 Gal4-DAX1 luciferase reporter, luminescence; inhibition, % at 6.75 µM; 340,000 tested, 0.99% active;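 active means inhibition above the mean over all tested compounds plus 3 SD, cut at about 4.2% in these data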;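 further: 0% = DAX1-transfected cells with DMSO and 100% = empty-vector control cells with DMSO; inhibition shows as a rise in luminescence from relieved DAX1 repression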
Target sequence (P51843 207-470 limits assumed): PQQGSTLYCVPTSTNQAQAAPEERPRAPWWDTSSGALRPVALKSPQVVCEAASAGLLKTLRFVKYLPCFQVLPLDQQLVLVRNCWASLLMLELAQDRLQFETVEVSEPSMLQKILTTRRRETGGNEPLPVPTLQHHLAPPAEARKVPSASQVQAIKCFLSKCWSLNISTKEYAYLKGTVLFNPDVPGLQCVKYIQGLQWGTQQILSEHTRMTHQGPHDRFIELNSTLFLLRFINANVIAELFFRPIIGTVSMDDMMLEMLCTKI
HSF1 activator = increases HSF-1 driven luciferase reporter signal | AID 504408 | NIH3T3-HGL HSF-1 luciferase reporter, MG132, 8 h; 100% = twice DMSO control signal | 300,000 tested, 1.7% active | activation, % at 9 µM;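 active means mean replicate activation of at least 50% with a set share of replicates each reaching 50%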;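 further: 0% = median of the neutral control wells and 100% = twice that signal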
FXN GAA850 act = increases GAA850 frataxin promoter reporter activity; HEK293 lucGAA850 FXN promoter luciferase reporter, 24 h; percent of 10 µM SAHA response; activation, % at 6 µM; 360,000 tested, 0.56% active; AID 540364;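 active means activation above the average of all compounds screened plus 3 SD, cutoff fixed separately per campaign, cut at about 7.5% in these data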;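 further: 0% = DMSO wells and 100% = 10 µM SAHA wells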
Active calls of the source: *; . = no result shown. Shown are actives, neighbours in structure and some others; about 5.4% of the full set was active somewhere.

SMILES	HSF1 inhib	AHR act	NR0B1 inh	HSF1 activator	FXN GAA850 act
O=C(CSC(=S)N1CCOCC1)Nc1ccc(S(=O)(=O)Nc2ncccn2)cc1	4	0	0	12	1
Cc1ccc(OCC(=O)NCC(=O)Nc2ccc(F)cc2)c([N+](=O)[O-])n1	-13	3	3	13	1
COC(=O)C1=C(C)N(CCCC(=O)O)C(=O)NC1c1ccc(-c2ccccc2)cc1 (centres undefined)	-1	3	0	-5	1
COc1ccc(C)cc1NC(=O)Cc1csc(NC(=O)Nc2ccccc2OC)n1	.	.	0	.	0
Cc1ccc2cccc(OCc3ccc(Br)cc3)c2n1	7	73*	-2	21	-1
CCN1CCCC1CNC(=O)c1cc2c(-c3ccc(Cl)cc3)nn(C)c2s1 (centres undefined)	-17	59*	4.6*	-34	3
c1ccc(Oc2cccc(OCCn3cncn3)c2)cc1	-57*	0	-1	-69	-1
COc1ccccc1C(=O)NC1CC(C)(C)NC(C)(C)C1	-1	2	0	-4	-1
c1ccc(C2=NNC(=NCc3ccc4c(c3)OCO4)SC2)cc1	10	14	-1	6	2
Cn1nc(-c2ccc(Cl)cc2)c2cc(C(=O)NCCCN3CCCC3)sc21	4	54*	3	0	3
CCOC(=O)c1c(NC(=O)Nc2ccccc2)sc(C)c1C	-6	49*	0	-19	1
O=c1[nH]c2ccccc2nc1CCc1ccccc1	8	58*	1	10	6
CCN(CC)CCCNC(=O)c1cc2c(-c3cccc(OC)c3)nn(C)c2s1	10	13	3	16	1
COC(=O)C1=C(C)N(CCCC(=O)O)C(=O)NC1c1ccccc1Cl (centres undefined)	-64*	0	0	-72	0
CCOc1ccc(NC(=O)c2c(OC)cccc2OC)cc1	-2	51*	0	-10	0
Cn1nc(-c2ccc(Cl)cc2)c2cc(C(=O)N3CCCC3)sc21	-5	50*	-2	-3	-5
COc1ccc(-c2nc3ncccn3c2Nc2ccc3c(c2)OCCO3)cc1	-29	.	0	-37	4
O=C(c1cc(-c2ccc(Cl)cc2)on1)N1CCCCCC1	25	-1	1	45	6
C=CCN=C1NN=C(c2ccc3c(c2)OCCO3)CS1	-56*	-3	-1	-63	-3
CCc1cc(C(=O)Nc2ccc(OC)nc2)sc1C	24	20	0	15	1
CC1(N(O)C=C2C=CC(=O)C=C2)CCCCC1=O (centres undefined)	3	2	-1	-3	3
COC(=O)C1=C(C)N(CCCC(=O)O)C(=O)NC1c1ccc(C#N)cc1 (centres undefined)	-66*	-1	0	-74	1
COCCn1c(SCC(=O)Nc2ccc(F)cc2)nc2c(c1=O)SCC2	.	.	-1	.	1
COc1cccc(CNc2ccc(F)c(Cl)c2)c1O	61	-1	0	75*	1
Cc1ccc(OCC(=O)Nc2ccc(F)cc2)c([N+](=O)[O-])n1	2	5	7.0*	35	4
SMILES	HSF1 inhib	AHR act	NR0B1 inh	HSF1 activator	FXN GAA850 act
COc1cccc(CNc2cccc3cccnc23)c1O	37	9	0	76*	4
COc1ccc(-c2nc3ncccn3c2Br)cc1	13	29	10.0*	28	5
COc1cccc(CNc2cccc(C(F)(F)F)c2)c1O	2	5	1	7	-1
COc1ccc(Nc2nc(OC)nc(OC)n2)cc1	2	7	1	9	4
CCOC(=O)C1=C(C)N=c2s/c(=C/c3cccc([N+](=O)[O-])c3O)c(=O)n2C1c1cc(OC)c(OC)c(OC)c1 (centres undefined)	6	8	-1	58*	0
CCOC(=O)Nc1sc(C)c(C)c1C(=O)OCC	-4	2	-1	-5	2
COc1cccc(N2C(=O)CC(NNc3nc4ccccc4s3)C2=O)c1 (centres undefined)	39	0	1	69*	1
CN(C)S(=O)(=O)c1cccc(NC(=O)c2ccccc2SCC(=O)N2CCCC2)c1	.	.	-1	.	1
Brc1ccc(-c2csc(N3CCOCC3)n2)cc1	12	8	7.5*	36	4
COCCNC(=O)c1cc2c(-c3ccc(Cl)cc3)nn(C)c2s1	-3	59*	0	3	0
COc1ccc(Nc2nc(Nc3ccc(OC)cc3)nc(-n3[nH]c(=O)c(C)c3C)n2)cc1	-63*	21	-5	-64	-7
CCc1cc(C(=O)Nc2ncccc2O)sc1C	23	78*	-1	42	1
C/C(=N\Nc1ccccc1C(=O)O)c1ccncc1	-2	5	1	30	5
OCCCNc1cc(-c2ccccc2)nc2cc(-c3ccc(F)cc3)nn12	10	2	0	-4	-1
Cc1ccc(OCc2ccc(Br)cc2)c([N+](=O)[O-])n1	29	0	.	77*	.
CCCCN(CC)CCCNC(=O)c1cc2c(-c3ccc(OC)c(OC)c3)nn(C)c2s1	2	0	1	17	0
COCCCNC(=O)c1cc2c(-c3ccc(Cl)cc3)nn(C)c2s1	5	64*	1	2	2
CCCCN(C)CCNC(=O)c1cc2c(-c3ccccc3F)nn(C)c2s1	-63*	18	0	-72	1
CCc1ccc(N2C(=O)CC(NNc3nc4ccccc4s3)C2=O)cc1 (centres undefined)	162	25	-1	220*	2
Cc1ccc(CNC(=O)c2cc3c(-c4ccc(Cl)cc4)nn(C)c3s2)o1	9	46	1	28	1
COc1cccc(CNc2cnc3ccccc3c2)c1O	84	10	-1	73*	2
CCOC(=O)C1=C(C)N=c2s/c(=C/c3cccc([N+](=O)[O-])c3O)c(=O)n2C1c1ccccc1 (centres undefined)	-4	1	0	7	1
CC(C)n1cc(/C=C2/NC(=O)N(c3cccc(Cl)c3)C2=O)c2ccccc21	-1	63*	0	4	-6
CCOC(=O)N1CCC(NC(=O)c2cc3c(-c4ccc(Cl)cc4)nn(C)c3s2)CC1	.	33	0	.	2
CCC1CCCCN1C(=S)NC1CCCCC1 (centres undefined)	-10	2	-1	6	1
Cc1ccc(O)c(CNc2cnc3ccccc3c2)c1	20	10	1	30	2
COc1cccc(OC)c1C(=O)Nc1ccc(N2CCCC2)cc1	-1	50*	0	11	1
CCCCNC(=O)c1cc2c(-c3ccc(Cl)cc3)nn(C)c2s1	1	50*	4	8	0
CC(C)NC(=O)c1cc2c(-c3ccc(Cl)cc3)nn(C)c2s1	3	59*	4.4*	13	3
O=C1CC(NNc2nc3ccccc3s2)C(=O)N1c1ccccc1 (centres undefined)	26	-4	0	43	-3
